Screening results as filed in PubChem BioAssay.
CHO-K1 Ca antag – M1 antagonist counterscreen hit in parental CHO-K1 cells | 0.6% of 360,000 active | inhibition, % at 3 µM | ATP-induced calcium, Fluo-8 fluorescence;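 active means inhibition above a per-plate cutoff, the plate's mean sample inhibition plus 3 SD, cut at about 24% in these data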
M1 ag parental – counter-screen for M1 agonists: effect in parental CHO-K1 cells | Fluo-8 calcium fluorescence; scaled to maximal ATP response, vehicle zero | activation, % at 3 µM | 0.48% of 360,000 active; in the data active means activation above about 15%;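 further: untransfected CHO-K1 host cells lacking M1 receptor as counterscreen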
CHRM1 PAM – positive allosteric modulators of human M1 muscarinic receptor. P11229. CHO-K1 hM1, Fluo-8 calcium fluorescence, ACh EC20; 0% = ACh EC20, 100% = maximal ACh. activation, % at 3 µM. 0.088% of 360,000 active. AID 588819; in the data active means activation above about 19%, passing the limit was not always enough
Target sequence (P11229 whole entry, looked up): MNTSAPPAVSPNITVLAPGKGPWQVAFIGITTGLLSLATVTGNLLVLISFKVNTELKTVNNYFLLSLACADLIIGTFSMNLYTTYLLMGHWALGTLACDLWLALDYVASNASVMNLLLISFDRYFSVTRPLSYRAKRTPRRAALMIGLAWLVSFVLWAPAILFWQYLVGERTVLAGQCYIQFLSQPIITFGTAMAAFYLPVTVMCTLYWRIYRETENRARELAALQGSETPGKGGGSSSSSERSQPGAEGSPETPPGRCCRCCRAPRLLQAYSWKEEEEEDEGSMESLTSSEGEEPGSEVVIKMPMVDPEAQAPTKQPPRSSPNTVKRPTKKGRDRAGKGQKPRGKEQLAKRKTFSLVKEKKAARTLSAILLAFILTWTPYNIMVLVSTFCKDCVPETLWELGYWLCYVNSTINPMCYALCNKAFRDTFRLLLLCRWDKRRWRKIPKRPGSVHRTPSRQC
CHRM1 antagonist – antagonists of human M1 muscarinic receptor. CHO-K1 hM1, Fluo-8 calcium fluorescence, ACh EC80 antagonist. inhibition, % at 3 µM. 1.3% of 360,000 active. AID 588852;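 active means percent inhibition above its own plate's cutoff, namely the mean of that plate's compound wells plus 3 SD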;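 further: peak over basal fluorescence ratio during 140 s after agonist addition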
CHO-K1 Ca PAM – M1 PAM counterscreen hit in parental CHO-K1 cells | ATP EC20, Fluo-8 calcium fluorescence; 0% at ATP EC20, 100% at ATP max | 0.02% of 360,000 active | activation, % at 3 µM;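 active means activation above the run cutoff, the mean activation of all test compounds plus 3 SD, cut at about 40% in these data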;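 further: peak over basal fluorescence ratio in a 140 s read after ATP addition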
M1 ag – human M1 muscarinic receptor agonism; P11229; CHO-K1 hM1, Fluo-8 calcium fluorescence, agonist mode; 0% DMSO, 100% acetylcholine EC100; 0.33% of 360,000 active; activation, % at 3 µM;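 active means activation above the run's mean compound activation plus 3 SD, cut at about 16% in these data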;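 further: peak over basal fluorescence ratio within a 140 s kinetic read after compound addition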
Of the large screens only hits and unclear results are named; the others gave an inactive call. Hits are enriched below; roughly 2.4% of the tested compounds scored in any of these assays.

COc1ccc(C2(C)NC(=O)N(CC(=O)N3CCc4ccccc43)C2=O)cc1OC (stereo not drawn)	none
O=C(Nc1cccc([N+](=O)[O-])c1)c1ccc2snnc2c1	none
COc1cccc(CNC(=O)CCCNS(=O)(=O)c2cccs2)c1	CHO-K1 Ca antag 42
COc1ccc(N(C)S(=O)(=O)c2cccc(C(=O)Nc3ccc(-n4cnnn4)cc3)c2)cc1	CHRM1 antagonist 29
CN1C(=O)C(C)(C)c2cc(S(=O)(=O)NCc3ccc(C(=O)NCc4ccco4)cc3)ccc21	none
CCOC(=O)c1[nH]c(C)c(/C(O)=C2\C(=O)C(=O)N(CCCN(CC)CC)C2c2cccnc2)c1C (stereo not drawn)	none
CN(C)c1ccc(-c2nnc(-c3ccccc3F)o2)cc1	M1 ag parental 19
CCC1CCCCN1CCNC(=O)C1CCN(S(=O)(=O)c2cccc3nsnc23)CC1 (stereo not drawn)	CHRM1 antagonist 52
O=C(c1cc2ccccc2cc1OCC(O)CN1CCCCC1)N1CCCCC1 (stereo not drawn)	CHRM1 antagonist 33
CCN1CCN(CCNC(=O)c2ccc3nc(-c4cccc(C)c4)c(-c4cccc(C)c4)nc3c2)CC1	CHRM1 antagonist 83
Cc1ccc(S(=O)(=O)CCC(=O)NCCN2C(=O)S/C(=C/c3ccc(F)cc3)C2=O)cc1	CHO-K1 Ca antag 26
CC/C(=N\NC(=O)CSCc1ccccc1Cl)c1ccc2c(c1)OCCO2	none
COc1ccccc1CNc1nc(NCc2cccc(OC)c2OC)c2sccc2n1	none
O=C(NCC1COc2ccccc2O1)C1CCCN(S(=O)(=O)c2cccc3cccnc23)C1 (stereo not drawn)	CHO-K1 Ca antag 25
CC1CCCCN1CCNC(=O)c1ccc2c(c1)N(Cc1ccccc1F)C(=O)c1ccccc1S2=O (stereo not drawn)	CHRM1 antagonist 48
COC(=O)[C@H](Cc1c[nH]c2ccccc12)NC(=O)CCCc1c[nH]c2ccccc12	M1 ag parental 16
O=S(=O)(c1ccccc1)N1CCN(Cc2c(O)ccc3ccccc23)CC1	none
CCOC(=O)Cc1csc(NC(=O)CN2CCN(c3ccccc3)CC2)n1	none
COc1cc(C(=O)NCc2cccnc2)ccc1OCC(=O)Nc1cccc(C(F)(F)F)c1	M1 ag parental 17
COC(=O)CCC(=O)N(C)CC1CCCN(CCc2cccc(C(F)(F)F)c2)C1 (stereo not drawn)	CHRM1 antagonist 44
CC1(c2ccccc2)NC(=O)N(CC(=O)NCc2ccc3c(c2)OCO3)C1=O (stereo not drawn)	none
Cc1noc(C)c1C(=O)OCC(=O)Nc1ccccc1C(=O)NC(C)c1ccccc1 (stereo not drawn)	CHO-K1 Ca PAM 49
CCCCNc1c(-c2ccc(OC)c(Sc3ccc(OC)cc3)c2)nc2ccccn12	CHRM1 antagonist 50.2
CC(C)c1ccc(/C=C2\SC(=O)N(CC(=O)NC3C=CS(=O)(=O)C3)C2=O)cc1 (stereo not drawn)	CHRM1 antagonist 43
Cc1c(NC(=O)c2cccc(S(=O)(=O)N(C)c3ccccc3)c2)c(=O)n(-c2ccccc2)n1C	CHRM1 antagonist 38
CN(CC(=O)Nc1ccc(Cl)c(Cl)c1)C(=O)/C=C/c1ccc(F)cc1	CHO-K1 Ca antag 26
CSc1nsc(SC)c1C(=O)OCC(F)(F)F	CHRM1 PAM 23.5
CCC(=O)Nc1cc2c(cc1Cl)-c1ccccc1C2	none
O=C(NC1(C(F)(F)F)C(=O)Nc2c1c(=O)[nH]c(=O)n2-c1ccccc1)c1ccncc1 (stereo not drawn)	none
COC(=O)[C@H](Cc1c[nH]c2ccccc12)NC(=O)Cc1c[nH]c2ccccc12	none
CC1CCCN(S(=O)(=O)c2ccc(NC(=O)CNC3CCCC3)cc2)C1 (stereo not drawn)	none
CCOc1ccc(C(C(=O)NCC2CCCO2)N(C(=O)c2snc(C(N)=O)c2N)c2ccccc2F)cc1 (stereo not drawn)	CHO-K1 Ca antag 40
COc1ccc(NC(=O)C2CCN(c3nc(-c4ccc(OC)cc4)no3)CC2)cc1	none
O=C(O)c1ccc(N/N=C/c2cn(Cc3ccccc3F)c3ccccc23)cc1	M1 ag parental 23
OC[C@@H]1CN(Cc2ccc(-c3ccccc3)cc2)C[C@H](n2cnc3c(NCc4ccncc4)ncnc32)O1	M1 ag parental 16.7
O=C(NC(=O)c1ccccc1)OCC1CCCN2CCCCC12 (stereo not drawn)	none
CN1/C(=C\C=N\O)C(C)(C)c2ccccc21	none
CCc1nc2c(OCCOc3ccccc3)cccn2c1N(C)C(=O)c1ccc(C)cc1	CHRM1 antagonist 44
Cc1ccc(NC(=O)Nc2ccc(F)cc2)cc1Cl	CHO-K1 Ca antag 25.8
COCC1CCCCN1C(=O)c1ccc(OC2CCN(CCc3ccccc3)CC2)cc1 (stereo not drawn)	none
O=C(CC(=O)NN=Cc1ccc2c(c1)CCC2)NN=Cc1ccc2c(c1)CCC2	none
CCOC(=O)C1CCCN(C(=O)c2cc3cc(OC)c(OC)cc3[nH]2)C1 (stereo not drawn)	none
CCCCC1(Cc2ccc([N+](=O)[O-])cc2)C(=O)N(c2ccccc2)N(c2ccccc2)C1=O	CHRM1 antagonist 35.9
O=C(Nc1cccc(Cl)c1)Nc1ccc(Br)cc1F	CHRM1 antagonist 32.6
Cc1cc(C)n(-c2nc3c(c(=O)[nH]c(=O)n3C)n2CCc2ccccc2)n1	none
COc1cc(/C=C2\SC(=S)N(NC(=O)c3cccc(O)c3)C2=O)ccc1O	M1 ag 16
CCC(C)N1C(=O)C2C(C(=O)Nc3cccc(OC)c3)C3C=CC2(O3)C1C(=O)NC1CCCCC1C (stereo not drawn)	CHO-K1 Ca antag 27.6
Cc1[nH]nc2c1/C(=N\O)CC(C)(C)C2	none
CCOc1ccc(NS(=O)(=O)c2ccc(C(=O)NCc3ccncc3)cc2)cc1	none
CCN1CCN(c2ccc(S(=O)(=O)N3CCCCC3)cc2NC(=O)COc2ccc(F)cc2Cl)CC1	none
COc1ccc(-c2csc(Nc3ccc(S(=O)(=O)Nc4cc(OC)nc(OC)n4)cc3)n2)cc1	none
CCc1nc2ccc(C(=O)N3CCN(c4cccc(C(F)(F)F)c4)CC3)cc2nc1CC	CHRM1 antagonist 47
CC1CCCCC12NC(=O)N(CC(=O)Nc1cccc(S(=O)(=O)N3CCCCC3)c1)C2=O (stereo not drawn)	none
COc1cccc(CNC(=O)Cc2nc3nc(C)cc(C)n3n2)c1	none
c1ccc(Oc2cccc(CN3CCCCC3)c2)cc1	CHRM1 antagonist 46.5
